# Inconclusive results are not listed. Calls of active or inactive are those of the source. How the source made its calls, unless noted: active means hit-call score of the fitted dose curve at least 0.9, where 1 is the maximum; inconclusive means response in the unintended direction; inactive means score below 0.9.
# Experiments:
# [1] = ATG_TCF_b_cat_CIS: Attagene CIS-FACTORIAL HepG2 Assay for human T-Cell-Factor with beta-catenin (TCF/b-cat) (AID 2282965; active means hit-call score of the fitted dose curve at least 0.9, where 1 is the maximum; inactive means score below 0.9); conditions: HepG2 TCF/beta-catenin cis-reporter transcription, actives raise or lower the signal
# In short: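 Measured: reporter mRNA in HepG2 transiently transfected with cis-promoter reporter units, 24 h after chemical addition. Fitting was bidirectional, DMSO as negative control.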
# [2] = ATG_TGFb_CIS: Attagene CIS-FACTORIAL HepG2 Assay for human Transforming Growth Factor (TGF) (AID 2282967; active means hit-call score of the fitted dose curve at least 0.9, where 1 is the maximum; inactive means score below 0.9); conditions: HepG2 Attagene CIS TGFb reporter, mRNA transcription; actives raise or lower the signal
# In short: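 Endogenous TGFB1-linked transcription factor activity read as reporter mRNA via RT-PCR and capillary electrophoresis, 24 h after dosing transiently transfected HepG2 cells. Gain or loss of signal fitted relative to DMSO.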
# [3] = ATG_VDRE_CIS: Attagene CIS-FACTORIAL HepG2 Assay for human Vitamin D Receptor Element (VDRE) (AID 2282968; active means hit-call score of the fitted dose curve at least 0.9, where 1 is the maximum; inactive means score below 0.9); conditions: HepG2 VDRE cis-reporter transcription, actives raise or lower the signal
# In short: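 Measures endogenous factor activity through cis-element-driven reporter transcripts in transiently transfected HepG2. Cells are treated 24 h; reporter mRNA is quantified by RT-PCR and capillary electrophoresis; fitting is bidirectional.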
# [4] = molecular target: Estrogen receptor (Homo sapiens) (UniProt P03372); test: ATG_ERa_TRANS: Attagene TRANS-FACTORIAL HepG2 Assay for human Estrogen Receptor alpha (ERa) (AID 2282970); conditions: HepG2 Attagene TRANS ERa GAL4 reporter, mRNA
# Estrogen receptor (Homo sapiens), sequence (P03372 whole entry, looked up, the tested form may be a part): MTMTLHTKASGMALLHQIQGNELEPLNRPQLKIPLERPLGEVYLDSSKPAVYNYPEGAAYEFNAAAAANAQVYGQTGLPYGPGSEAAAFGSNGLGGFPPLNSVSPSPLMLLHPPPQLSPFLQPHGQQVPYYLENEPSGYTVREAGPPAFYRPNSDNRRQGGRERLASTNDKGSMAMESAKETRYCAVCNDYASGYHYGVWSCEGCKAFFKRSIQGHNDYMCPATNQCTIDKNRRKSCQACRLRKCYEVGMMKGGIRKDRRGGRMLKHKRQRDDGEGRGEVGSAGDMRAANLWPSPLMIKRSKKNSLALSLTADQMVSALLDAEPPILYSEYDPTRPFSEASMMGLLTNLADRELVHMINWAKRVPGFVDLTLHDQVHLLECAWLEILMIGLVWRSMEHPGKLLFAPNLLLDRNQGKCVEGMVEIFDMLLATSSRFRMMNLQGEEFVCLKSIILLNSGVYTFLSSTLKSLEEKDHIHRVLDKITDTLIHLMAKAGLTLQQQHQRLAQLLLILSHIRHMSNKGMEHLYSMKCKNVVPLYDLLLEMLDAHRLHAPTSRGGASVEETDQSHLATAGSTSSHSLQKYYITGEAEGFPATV
# In short: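 Transfected HepG2 cells carrying GAL4-UAS-driven reporter units were dosed for 24 hours. Total RNA was reverse-transcribed, reporter sequences PCR-amplified, FAM-labelled, HpaI-digested and resolved by capillary electrophoresis. Increases over DMSO control defined activity.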
# [5] = molecular target: X-box-binding protein 1 (Homo sapiens) (UniProt P17861); test: ATG_Xbp1_CIS: Attagene CIS-FACTORIAL HepG2 Assay for human X-box Binding Protein 1 (XBP1) (AID 2282972; active means hit-call score of the fitted dose curve at least 0.9, where 1 is the maximum; inactive means score below 0.9); conditions: HepG2 XBP1 cis-element reporter, Attagene multiplex; actives raise or lower the signal
# X-box-binding protein 1 (Homo sapiens), sequence (P17861 whole entry, looked up): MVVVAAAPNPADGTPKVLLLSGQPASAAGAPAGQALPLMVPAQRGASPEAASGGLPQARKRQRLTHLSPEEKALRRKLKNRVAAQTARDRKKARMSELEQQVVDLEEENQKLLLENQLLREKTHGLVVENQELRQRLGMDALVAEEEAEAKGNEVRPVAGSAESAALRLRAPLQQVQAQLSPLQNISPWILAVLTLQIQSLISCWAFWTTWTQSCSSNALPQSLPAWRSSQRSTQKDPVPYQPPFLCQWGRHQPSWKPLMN
# In short: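 Changes in reporter transcript abundance, read by RT-PCR and capillary electrophoresis, reflect endogenous transcription factor activity. Transfected HepG2 cells received compound for 24 hours; DMSO defined baseline for bidirectional analysis.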
# [6] = ATG_M_19_TRANS: Attagene TRANS-FACTORIAL HepG2 Assay for M19 Transcription Factor (Internal Marker) (AID 2282974); conditions: HepG2 Attagene TRANS-FACTORIAL M19 internal marker reporter
# In short: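 After transfection of HepG2 with GAL4-UAS-driven reporter constructs, cells are dosed for 24 h. Total RNA is reverse-transcribed, reporter sequences PCR-amplified and labelled, then HpaI-digested and sized by capillary electrophoresis.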
# [7] = ATG_GAL4_TRANS: Attagene TRANS-FACTORIAL HepG2 Assay for GAL4 (Internal Marker) (AID 2282976); conditions: HepG2 Attagene TRANS GAL4 internal marker reporter
# In short: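 Fluorescence from capillary electrophoresis of labelled RT-PCR products quantifies reporter mRNA induction after 24 h dosing of HepG2 cells carrying transfected GAL4-UAS reporter transcription units. Vehicle DMSO serves as baseline.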
# [8] = molecular target: Glucocorticoid receptor (Homo sapiens) (UniProt P04150); test: ATG_GR_TRANS: Attagene TRANS-FACTORIAL HepG2 Assay for human Glucocorticoid Receptor (GR) (AID 2282978); conditions: HepG2 Attagene TRANS GR reporter, mRNA transcription;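 further: activators score as hits since higher reporter transcript over DMSO is fitted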
# Glucocorticoid receptor (Homo sapiens), sequence (P04150 whole entry, looked up): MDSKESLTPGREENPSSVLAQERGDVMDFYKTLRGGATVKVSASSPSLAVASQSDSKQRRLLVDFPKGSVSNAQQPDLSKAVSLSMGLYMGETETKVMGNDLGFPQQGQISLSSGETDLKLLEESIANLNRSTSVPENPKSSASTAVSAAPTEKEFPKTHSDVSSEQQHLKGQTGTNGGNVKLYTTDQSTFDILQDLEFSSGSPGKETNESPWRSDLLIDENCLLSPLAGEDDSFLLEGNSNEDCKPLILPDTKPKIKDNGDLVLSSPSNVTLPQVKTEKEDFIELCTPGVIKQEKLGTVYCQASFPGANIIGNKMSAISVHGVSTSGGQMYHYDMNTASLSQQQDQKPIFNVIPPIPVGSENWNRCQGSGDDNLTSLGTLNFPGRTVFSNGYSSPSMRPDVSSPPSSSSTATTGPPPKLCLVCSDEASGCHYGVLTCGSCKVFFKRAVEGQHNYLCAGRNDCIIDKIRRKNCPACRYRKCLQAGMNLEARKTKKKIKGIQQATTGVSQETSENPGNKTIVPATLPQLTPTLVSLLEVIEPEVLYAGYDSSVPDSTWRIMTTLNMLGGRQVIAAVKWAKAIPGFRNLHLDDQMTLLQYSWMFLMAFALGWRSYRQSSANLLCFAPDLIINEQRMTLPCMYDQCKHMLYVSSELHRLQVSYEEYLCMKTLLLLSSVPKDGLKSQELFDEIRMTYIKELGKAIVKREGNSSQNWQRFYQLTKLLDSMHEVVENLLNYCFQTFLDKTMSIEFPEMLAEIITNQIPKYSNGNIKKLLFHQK
# In short: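 Multiplexed TRANS reporter system, HepG2; 24 h exposure; RNA → oligo(dT) RT → reporter-specific PCR → 6-FAM primer extension → HpaI cut → CE fluorescence. Gain-of-signal vs DMSO.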
# [9] = molecular target: Oxysterols receptor LXR-alpha (Homo sapiens) (UniProt Q13133); test: ATG_LXRa_TRANS: Attagene TRANS-FACTORIAL HepG2 Assay for human Liver X Receptor alpha (LXRa) (AID 2282980); conditions: HepG2 Attagene TRANS reporter, LXRa transactivation
# Oxysterols receptor LXR-alpha (Homo sapiens), sequence (Q13133 whole entry, looked up): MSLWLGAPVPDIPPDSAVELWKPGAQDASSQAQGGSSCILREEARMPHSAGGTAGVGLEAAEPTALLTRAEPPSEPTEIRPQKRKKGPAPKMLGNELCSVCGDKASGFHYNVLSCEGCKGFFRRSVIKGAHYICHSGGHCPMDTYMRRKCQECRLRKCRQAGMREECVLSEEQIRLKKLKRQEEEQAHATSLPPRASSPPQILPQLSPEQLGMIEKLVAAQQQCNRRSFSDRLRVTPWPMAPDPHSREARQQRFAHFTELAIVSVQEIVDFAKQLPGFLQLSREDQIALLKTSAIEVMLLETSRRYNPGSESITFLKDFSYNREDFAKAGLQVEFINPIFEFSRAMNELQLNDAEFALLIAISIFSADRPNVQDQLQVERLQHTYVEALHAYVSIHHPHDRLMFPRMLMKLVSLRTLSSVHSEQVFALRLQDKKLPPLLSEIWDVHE
# In short: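 Transient HepG2 transfectants, 24 h dosing, RT-PCR/CE mRNA reporter quantitation; gain-of-signal vs DMSO.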
# [10] = molecular target: Oxysterols receptor LXR-beta (Homo sapiens) (UniProt P55055); test: ATG_LXRb_TRANS: Attagene TRANS-FACTORIAL HepG2 Assay for human Liver X Receptor beta (LXRb) (AID 2282981); conditions: HepG2 Attagene TRANS GAL4-LXRb reporter, mRNA
# Oxysterols receptor LXR-beta (Homo sapiens), sequence (P55055 whole entry, looked up, the tested form may be a part): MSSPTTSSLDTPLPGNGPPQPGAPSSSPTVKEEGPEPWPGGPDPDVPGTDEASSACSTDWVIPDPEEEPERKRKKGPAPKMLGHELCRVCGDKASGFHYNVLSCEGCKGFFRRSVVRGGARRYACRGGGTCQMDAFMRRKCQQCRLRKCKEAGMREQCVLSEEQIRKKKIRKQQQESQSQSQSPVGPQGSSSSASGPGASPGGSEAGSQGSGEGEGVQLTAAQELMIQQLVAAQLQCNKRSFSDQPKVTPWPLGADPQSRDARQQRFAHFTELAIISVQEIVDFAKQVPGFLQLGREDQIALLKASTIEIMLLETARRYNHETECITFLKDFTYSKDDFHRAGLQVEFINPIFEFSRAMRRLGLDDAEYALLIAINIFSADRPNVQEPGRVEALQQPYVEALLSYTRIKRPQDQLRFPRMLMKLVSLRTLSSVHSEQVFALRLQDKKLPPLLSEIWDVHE
# In short: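 After 24 h of chemical treatment, transfected HepG2 cells yield total RNA; reporter cDNA is PCR-amplified, FAM-labelled, HpaI-cut and run on capillary electrophoresis. Signal reflects chimeric LXRb-Gal4 activity on GAL4-UAS reporters.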
# [11] = ATG_M_06_TRANS: Attagene TRANS-FACTORIAL HepG2 Assay for M06 Transcription Factor (Internal Marker) (AID 2282983); conditions: HepG2 Attagene TRANS M06 internal marker reporter;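 further: reporter transcript level by RT-PCR then capillary electrophoresis fluorescence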
# In short: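 Human liver HepG2 cells bearing transiently transfected chimeric NR-GAL4 reporter units were treated with chemicals for 24 h. Total RNA was reverse-transcribed, reporter sequences amplified and labelled, then quantified by capillary electrophoresis. Activity was fitted upward relative to DMSO.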
# [12] = ATG_M_32_TRANS: Attagene TRANS-FACTORIAL HepG2 Assay for M32 Transcription Factor (Internal Marker) (AID 2282984); conditions: HepG2 Attagene TRANS M32 internal marker reporter;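 further: transcript level of a background control reporter unit measured by RT-PCR and capillary electrophoresis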
# In short: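 Cell-based TRANS-format assay in HepG2: exogenous chimeric GAL4 reporter units transiently expressed, compounds applied 24 h. Reporter mRNA detected by RT-PCR plus capillary electrophoresis; this readout is an internal background marker.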
# [13] = molecular target: Nuclear receptor subfamily 4 group A member 2 (Homo sapiens) (UniProt P43354); test: ATG_NURR1_TRANS: Attagene TRANS-FACTORIAL HepG2 Assay for human Nuclear Receptor Related Protein 1 (NURR1) (AID 2282985); conditions: HepG2 Attagene TRANS reporter, mRNA readout
# Nuclear receptor subfamily 4 group A member 2 (Homo sapiens), sequence (P43354 whole entry, looked up, the tested form may be a part): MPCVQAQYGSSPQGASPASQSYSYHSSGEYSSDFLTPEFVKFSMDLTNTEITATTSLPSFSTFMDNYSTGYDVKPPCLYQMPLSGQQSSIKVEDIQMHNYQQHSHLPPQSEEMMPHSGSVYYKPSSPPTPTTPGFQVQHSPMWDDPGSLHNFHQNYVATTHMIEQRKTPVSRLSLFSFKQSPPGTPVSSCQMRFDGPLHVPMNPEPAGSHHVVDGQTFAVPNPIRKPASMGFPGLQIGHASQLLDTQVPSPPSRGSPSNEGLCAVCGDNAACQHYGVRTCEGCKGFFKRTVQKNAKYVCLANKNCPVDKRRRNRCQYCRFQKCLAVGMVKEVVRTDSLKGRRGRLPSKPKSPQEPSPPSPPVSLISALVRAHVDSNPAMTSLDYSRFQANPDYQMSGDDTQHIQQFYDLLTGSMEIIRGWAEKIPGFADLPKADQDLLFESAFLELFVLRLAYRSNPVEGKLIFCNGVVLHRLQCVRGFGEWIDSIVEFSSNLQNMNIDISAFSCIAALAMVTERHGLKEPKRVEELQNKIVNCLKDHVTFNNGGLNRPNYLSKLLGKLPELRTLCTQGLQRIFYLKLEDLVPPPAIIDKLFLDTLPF
# In short: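 Measures transcriptional activation by an exogenous NR-Gal4 chimera in transfected HepG2 liver cells. After 24 h, reporter RNA is reverse-transcribed, amplified and resolved by capillary electrophoresis; DMSO defines baseline.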
# [14] = molecular target: Transcriptional activator Myb (Homo sapiens) (UniProt P10242); test: ATG_Myb_CIS: Attagene CIS-FACTORIAL HepG2 Assay for human Myeloblastosis (Myb) Proto-Oncogene Transcription Factor (AID 2282986; active means hit-call score of the fitted dose curve at least 0.9, where 1 is the maximum; inactive means score below 0.9); conditions: HepG2 Attagene CIS-FACTORIAL Myb reporter transcription; actives raise or lower the signal
# Transcriptional activator Myb (Homo sapiens), sequence (P10242 whole entry, looked up): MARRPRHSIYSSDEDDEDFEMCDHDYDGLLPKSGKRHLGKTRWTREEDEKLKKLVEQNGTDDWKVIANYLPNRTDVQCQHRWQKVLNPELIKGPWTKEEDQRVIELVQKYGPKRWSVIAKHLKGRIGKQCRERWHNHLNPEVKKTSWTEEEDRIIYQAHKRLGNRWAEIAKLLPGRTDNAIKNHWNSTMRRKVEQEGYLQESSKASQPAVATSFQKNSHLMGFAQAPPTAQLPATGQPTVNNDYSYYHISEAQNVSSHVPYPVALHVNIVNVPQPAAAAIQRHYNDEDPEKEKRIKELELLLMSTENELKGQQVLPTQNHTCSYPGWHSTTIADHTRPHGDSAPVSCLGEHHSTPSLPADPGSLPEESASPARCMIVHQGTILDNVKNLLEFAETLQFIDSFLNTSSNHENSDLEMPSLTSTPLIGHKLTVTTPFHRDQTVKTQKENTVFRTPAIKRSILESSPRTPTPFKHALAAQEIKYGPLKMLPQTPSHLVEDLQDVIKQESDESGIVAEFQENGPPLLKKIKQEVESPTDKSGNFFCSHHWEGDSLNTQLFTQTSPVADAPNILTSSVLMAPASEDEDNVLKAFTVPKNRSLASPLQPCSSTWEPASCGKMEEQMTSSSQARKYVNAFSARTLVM
# In short: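 Endogenous transcription factor activity at a Myb-responsive cis element is reported in human liver HepG2 cells after 24 h chemical treatment. Reporter mRNA is detected by RT-PCR and capillary electrophoresis fluorescence, with DMSO as baseline.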
# [15] = molecular target: Nuclear receptor subfamily 1 group I member 3 (Homo sapiens) (UniProt Q14994); test: ATG_CAR_TRANS: Attagene TRANS-FACTORIAL HepG2 Assay for human Constitutive Androstane Receptor (CAR) (AID 2282969); conditions: HepG2 Attagene TRANS-FACTORIAL CAR reporter;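 further: activators raise reporter mRNA above DMSO so AC50 marks induction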
# Nuclear receptor subfamily 1 group I member 3 (Homo sapiens), sequence (Q14994 whole entry, looked up, the tested form may be a part): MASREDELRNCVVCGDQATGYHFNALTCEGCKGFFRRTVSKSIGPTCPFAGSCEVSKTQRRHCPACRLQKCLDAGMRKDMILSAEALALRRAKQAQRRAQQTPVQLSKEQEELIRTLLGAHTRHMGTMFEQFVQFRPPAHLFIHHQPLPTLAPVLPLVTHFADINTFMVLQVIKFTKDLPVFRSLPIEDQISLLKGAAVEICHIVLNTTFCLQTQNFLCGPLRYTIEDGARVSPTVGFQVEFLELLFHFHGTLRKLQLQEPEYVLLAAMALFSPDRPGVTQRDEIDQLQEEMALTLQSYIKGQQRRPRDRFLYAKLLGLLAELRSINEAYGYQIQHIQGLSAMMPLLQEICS
# In short: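 Signal is reporter mRNA induction relative to DMSO, measured 24 h after dosing by RT-PCR with fluorescent primer extension and capillary electrophoresis. Human HepG2 liver cells carried transiently transfected chimeric NR-Gal4/GAL4-UAS reporter constructs.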
# [16] = molecular target: Estrogen-related receptor gamma (Homo sapiens) (UniProt P62508); test: ATG_ERRg_TRANS: Attagene TRANS-FACTORIAL HepG2 Assay for human Estrogen-Related Receptor gamma (ERRg) (AID 2282977); conditions: HepG2 Attagene TRANS reporter, ERRg transactivation;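 further: hits increase reporter signal over DMSO so potencies reflect activators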
# In short: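 Exogenous NR-Gal4 chimera activity was assessed in HepG2 cells bearing transfected GAL4-UAS reporters. After 24 h dosing, total RNA underwent RT-PCR, fluorescent primer extension and HpaI digestion before capillary electrophoresis, with gain of signal scored against DMSO.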
# [17] = molecular target: Hepatocyte nuclear factor 4-alpha (Homo sapiens) (UniProt P41235); test: ATG_HNF4a_TRANS: Attagene TRANS-FACTORIAL HepG2 Assay for human Hepatocyte Nuclear Factor 4 alpha (HNF4a) (AID 2282982); conditions: HepG2 HNF4a transactivation reporter, mRNA readout
# Hepatocyte nuclear factor 4-alpha (Homo sapiens), sequence (P41235 whole entry, looked up): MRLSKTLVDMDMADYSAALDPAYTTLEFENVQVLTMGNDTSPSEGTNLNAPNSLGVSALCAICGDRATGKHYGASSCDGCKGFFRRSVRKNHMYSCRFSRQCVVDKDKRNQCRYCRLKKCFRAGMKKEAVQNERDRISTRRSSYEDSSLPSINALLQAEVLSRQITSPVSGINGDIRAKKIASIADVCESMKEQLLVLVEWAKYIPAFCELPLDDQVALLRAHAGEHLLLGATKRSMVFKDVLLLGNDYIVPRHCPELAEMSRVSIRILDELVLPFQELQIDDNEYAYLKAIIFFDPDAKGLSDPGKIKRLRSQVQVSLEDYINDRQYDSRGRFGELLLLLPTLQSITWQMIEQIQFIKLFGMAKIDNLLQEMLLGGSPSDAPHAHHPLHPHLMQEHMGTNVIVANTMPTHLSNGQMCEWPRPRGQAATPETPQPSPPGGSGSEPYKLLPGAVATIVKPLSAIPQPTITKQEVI
# In short: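 Multiplexed reporter assay: transfected HepG2, 24 h exposure, total RNA → oligo(dT) RT → PCR → 6-FAM extension → HpaI digest → CE fluorescence. DMSO = negative control.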
# [18] = ATG_TAL_CIS: Attagene CIS-FACTORIAL HepG2 Assay for human TAL Basal Promoter (AID 2282966; active means hit-call score of the fitted dose curve at least 0.9, where 1 is the maximum; inactive means score below 0.9;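 further: background control endpoint measuring basal TAL promoter reporter mRNA not a specific factor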); conditions: HepG2 Attagene cis-factorial TAL promoter reporter; actives raise or lower the signal
# In short: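 Endogenous transcription-factor activity is sensed in HepG2 cells through transfected cis-promoter reporter constructs. After 24 h dosing, reporter transcripts are quantified by RT-PCR and capillary electrophoresis. Gain or loss of signal is fitted relative to DMSO.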
# [19] = molecular target: Steroid hormone receptor ERR1 (Homo sapiens) (UniProt P11474); test: ATG_ERRa_TRANS: Attagene TRANS-FACTORIAL HepG2 Assay for human Estrogen-Related Receptor alpha (ERRa) (AID 2282971); conditions: HepG2 Attagene TRANS reporter, ERRa transactivation
# In short: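 HepG2 cells were transiently transfected with multiple GAL4-UAS reporter units, then dosed with compound for 24 h. Total RNA was reverse-transcribed, reporter cDNA PCR-amplified and fluorescently labelled, and fragments resolved by capillary electrophoresis; induction was compared with DMSO.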
# [20] = molecular target: Bile acid receptor (Homo sapiens) (UniProt Q96RI1); test: ATG_FXR_TRANS: Attagene TRANS-FACTORIAL HepG2 Assay for Farnesoid X Receptor (FXR) (AID 2282979); conditions: HepG2 Attagene TRANS FXR-GAL4 reporter transcription;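 further: hits raise reporter mRNA above DMSO so AC50 marks FXR activation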
# In short: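 Chimeric FXR-GAL4 activity in transiently transfected human HepG2 liver cells is scored as induction of reporter mRNA after 24 h of dosing. Detection uses RT-PCR with fluorescent labelling and capillary electrophoresis, with DMSO serving as baseline.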
smiles,measurement,setting,value
CC(C)(C)c1cc(O)c(C(C)(C)C)cc1O,AC50,[1],8.01 µM (active)
same,outcome,[2],inactive
same,AC50,[3],32 µM (active)
same,outcome,[4],inactive
same,AC50,[5],37.6 µM (active)
same,outcome,[6],inactive
same,outcome,[7],inactive
same,outcome,[8],inactive
same,outcome,[9],inactive
same,outcome,[10],inactive
same,outcome,[11],inactive
same,outcome,[12],inactive
same,outcome,[13],inactive
same,outcome,[14],inactive
CCNc1cccc(C)c1,outcome,[1],inactive
same,outcome,[2],inactive
same,outcome,[3],inactive
same,outcome,[15],inactive
same,outcome,[5],inactive
same,outcome,[16],inactive
same,outcome,[9],inactive
same,outcome,[10],inactive
same,outcome,[11],inactive
same,outcome,[13],inactive
same,outcome,[14],inactive
CCCCCCC(=O)OCC,outcome,[1],inactive
same,outcome,[2],inactive
same,outcome,[3],inactive
same,outcome,[15],inactive
same,outcome,[5],inactive
same,outcome,[6],inactive
same,outcome,[16],inactive
same,outcome,[17],inactive
same,outcome,[11],inactive
same,outcome,[12],inactive
same,outcome,[13],inactive
same,outcome,[14],inactive
CCCCCCCCCCO,AC50,[1],166 µM (active)
same,outcome,[18],inactive
same,outcome,[3],inactive
same,AC50,[5],160 µM (active)
same,outcome,[17],inactive
same,outcome,[11],inactive
same,outcome,[14],inactive
CC1(C)NC(=O)NC1=O,outcome,[1],inactive
same,outcome,[2],inactive
same,outcome,[3],inactive
same,outcome,[15],inactive
same,AC50,[4],26.3 µM (active)
same,outcome,[19],inactive
same,outcome,[5],inactive
same,outcome,[6],inactive
same,outcome,[8],inactive
same,outcome,[9],inactive
same,outcome,[10],inactive
same,outcome,[17],inactive
same,outcome,[11],inactive
same,outcome,[12],inactive
same,outcome,[13],inactive
same,outcome,[14],inactive
O=C(O)Cc1ccccc1Nc1c(Cl)cccc1Cl,AC50,[1],40.6 µM (active)
same,outcome,[18],inactive
same,AC50,[3],16.2 µM (active)
same,outcome,[5],inactive
same,outcome,[6],inactive
same,outcome,[7],inactive
same,outcome,[12],inactive
same,outcome,[13],inactive
same,outcome,[14],inactive
FC(F)(F)C(F)(F)C(F)(F)C(F)(F)C(F)(F)C(F)(F)CCI,outcome,[1],inactive
same,outcome,[2],inactive
same,outcome,[3],inactive
same,outcome,[15],inactive
same,outcome,[5],inactive
same,outcome,[9],inactive
same,outcome,[10],inactive
same,outcome,[11],inactive
same,outcome,[12],inactive
same,outcome,[14],inactive
Nc1ccccc1N,outcome,[1],inactive
same,outcome,[18],inactive
same,AC50,[3],34.8 µM (active)
same,outcome,[15],inactive
same,AC50,[5],51.8 µM (active)
same,outcome,[8],inactive
same,outcome,[9],inactive
same,outcome,[10],inactive
same,outcome,[17],inactive
same,outcome,[11],inactive
same,outcome,[12],inactive
same,outcome,[14],inactive
NC(=O)Cn1c(=O)cc(CCN2CCN(c3nccc4sccc34)CC2)c2ccc(F)cc21,AC50,[1],30.9 µM (active)
same,outcome,[18],inactive
same,outcome,[3],inactive
same,outcome,[4],inactive
same,outcome,[19],inactive
same,outcome,[5],inactive
same,outcome,[6],inactive
same,outcome,[7],inactive
same,outcome,[16],inactive
same,outcome,[8],inactive
same,outcome,[20],inactive
same,outcome,[9],inactive
same,outcome,[12],inactive
same,outcome,[13],inactive
same,outcome,[14],inactive
C[C@]12C=CC(=O)C=C1CC[C@@H]1[C@@H]2C(=O)C[C@@]2(C)[C@H]1CC[C@]2(O)C(=O)CO,outcome,[1],inactive
same,outcome,[18],inactive
same,outcome,[3],inactive
same,outcome,[5],inactive
same,outcome,[10],inactive
same,outcome,[11],inactive
same,outcome,[14],inactive
CC(=O)Oc1ccccc1C(=O)O,AC50,[1],162 µM (active)
same,outcome,[18],inactive
same,AC50,[3],82.9 µM (active)
same,outcome,[5],inactive
same,outcome,[8],inactive
same,AC50,[9],71.6 µM (active)
same,AC50,[10],100 µM (active)
same,outcome,[17],inactive
same,outcome,[11],inactive
same,AC50,[13],100 µM (active)
same,outcome,[14],inactive
